Out of some 220,000 compounds screened, about 2,000 (0.91%) were called active. About 2% were inconclusive and are not listed. A selection follows. Results with a measured potency or affinity are listed apart. A number with no mark means an inactive call. No stated cut-off is given here; in the data, inconclusive means inhibition above about 80% without an active follow-up result; inactive means below that; test concentration not stated here.

A short description of this assay: M. tuberculosis H37Rv growth inhibitors, H37Rv strain (AID 1626).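 Further: bacteria incubated seven days before Alamar blue readout; 0% = bacteria only wells and 100% = bacteria with antibiotic wells.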 The following applies: hits give high values, concentration not given here.
A word on the inhibition: it is the relative decrease from the control value, in per cent. On to `CC(=O)NCCn1c(SCC(=O)c2ccc(Cl)cc2)nc2ccccc2c1=O`, for which the inhibition was -2.5%.

Regarding `Cc1ccc(NC(=O)c2ccc([N+](=O)[O-])cc2Cl)nc1`, the inhibition was 1.78%.

On to `Cc1c(C(=O)N2CCCCC2)sc(NC(=O)C(C)C)c1C#N`, for which the inhibition is -2.5%.

For `Cc1c(C(=O)N2CCCCC2)sc(NC(=O)C2CC2)c1C#N`, the inhibition is -1.68%.

Take `CCCC1=NN(C(=O)Cc2ccc(OC)c(OC)c2)C(O)(C(F)(F)F)C1` (stereo unspecified): the inhibition is 7.79%.

For the compound `O=C(O)COc1c(-c2ccco2)oc2ccccc2c1=O`, the inhibition was -8.35%.

Regarding `COc1ccc(-c2oc3ccccc3c(=O)c2OC(C)=O)cc1`, the inhibition was 67.5%.

As for `CCC(C)NS(=O)(=O)c1ccc(NC(C)=O)cc1` (stereo unspecified), the inhibition is -1.33%.

With `CC(C)OCC(O)CS(=O)Cc1ccccc1` (stereo unspecified), the inhibition is -8.07%.

In the case of `CCC(=O)Nc1ccc2nc(C)n(CC(=O)Nc3ccccc3)c(=O)c2c1`, the inhibition is -7.72%.

As to `COc1ccc(C2c3ccc4ccccc4c3Oc3ncn(Cc4ccco4)c(=N)c32)cc1OC` (stereo unspecified), the inhibition was 8.86%.

In the case of `N=c1c2c(ncn1Cc1ccco1)Oc1ccc3ccccc3c1C2c1ccccc1` (stereo unspecified), the inhibition was 20.9%.

Regarding `Cc1cnc(C(=O)OCC(=O)Nc2ccc(Oc3ccccc3)cc2)cn1`, the inhibition was 38%.

With `Cc1ccc2c(c1)c1ncnc(N3CCC4(CC3)OCCO4)c1n2C`, the inhibition was -2.11%.

On to `Fc1ccc2[nH]c3c(N4CCc5ccccc5C4)ncnc3c2c1`, for which the inhibition is 4.31%.

As to `Brc1ccc2[nH]c3c(N4CCc5ccccc5C4)ncnc3c2c1`, the inhibition was 5.42%.

On to `Cc1ccc2c(c1)c1ncnc(N3CCN(c4ccccc4)CC3)c1n2C`, for which the inhibition was 0.76%.

On to `CCN(CC(=O)NCc1cccs1)C(=O)c1ccc(S(=O)(=O)N(C)C)cc1`, for which the inhibition was 2.21%.

Take `COc1cccc(NC(=O)CN2CCN(S(=O)(=O)c3ccc(F)cc3)CC2)c1`: the inhibition is -7.83%.

For the compound `O=C1/C(=C\c2ccc(Cl)c(Cl)c2)N2CCC1CC2`, the inhibition was 15.2%.

Turning to `COc1ccc(NCC(=O)Nc2ccc(Br)cc2F)c(OC)c1`, the inhibition is 75.1%.

For `Cc1ccc(NC(=O)CNc2ccc(OC(C)C)cc2)c(C)c1`, the inhibition is 46.8%.

Take `CCOc1ccc(NC(=O)CNc2ccc(C)cc2Cl)cc1`: the inhibition is -1.87%.

In the case of `COc1ccc(Cl)cc1NC(=O)CNc1ccc(F)cc1C`, the inhibition is 6.38%.

For `Cc1ccc(NC(=O)C(=O)NCCOc2ccc(Cl)cc2)c(C)c1`, the inhibition is 7.98%.

Consider `CCOC(=O)Nc1ccc(C)cc1C`, for which the inhibition was 0.47%.

As for `CCOc1ccc(OCCC(=O)Nc2ccc(F)cc2C)cc1`, the inhibition was -6.9%.

On to `Cc1ccc(NC(=O)CCC(=O)NNC(=O)COc2ccccc2)c(C)c1`, for which the inhibition is 2.24%.

On to `C[C@@H]1CC[C@]2(O[C@@H](CCO)C[C@@H](O)[C@@H]2O)O1`, for which the inhibition is -6.09%.

In the case of `Cc1nc2sc(C(c3cccc(F)c3)N3CCC(C)CC3)c(O)n2n1` (stereo unspecified), the inhibition is -7.23%.

On to `O=S(=O)(c1ccc(Cl)c(S(=O)(=O)N2CCCC2)c1)N1CCCC1`, for which the inhibition is -11.7%.

Take `CC(=O)c1ccc(N2CCN(C(=O)C3(S(=O)(=O)c4ccc(Cl)cc4)CC3)CC2)cc1`: the inhibition is 1.33%.

Turning to `Cc1cc(N2CCN(C)CC2)nc2ccc(NC(=S)N3CCCCC3)cc12`, the inhibition was 30.4%.

Regarding `CN(C(=O)COc1ccc(S(=O)(=O)N2CCOCC2)cc1[N+](=O)[O-])C1CCS(=O)(=O)C1` (stereo unspecified), the inhibition was -7.08%.

In the case of `COc1ccc(NC(=O)c2cccnc2N2CCOCC2)cc1`, the inhibition is 4.7%.

In the case of `COc1ccccc1NC(=S)N(CCCN1CCOCC1)Cc1cccs1`, the inhibition was -3.58%.

Regarding `CCc1cccc2c(C(=O)COC(=O)c3ccccc3)c[nH]c12`, the inhibition is 7.6%.

With `O=C(COC(=O)c1ccc([N+](=O)[O-])s1)NCc1ccccc1`, the inhibition was 17.7%.

On to `CCc1cccc2c(C(=O)COC(=O)c3ccc(O)cc3)c[nH]c12`, for which the inhibition is 2.75%.

Consider `Cc1[nH]c2ccccc2c1C(=O)COC(=O)c1ccc([N+](=O)[O-])s1`, for which the inhibition is 99.3%.

For the compound `CCN(C(=O)CCCC(=O)N(CC)c1ccccc1)c1ccccc1`, the inhibition was -1.06%.

Turning to `Cc1cc(C)nc(SCC(=O)Nc2ccc(S(=O)(=O)Nc3onc(C)c3C)cc2)n1`, the inhibition was -9.62%.

For the compound `CC(C)(C)CN1CCNC(=O)C1CC(=O)N1CCN(c2ccccc2)CC1` (stereo unspecified), the inhibition was -2.51%.

Regarding `O=C(NCc1cccc(C(F)(F)F)c1)c1cc(Cl)ccc1Cl`, the inhibition is 15%.

For `CC1=Nc2ccccc2/C1=C\c1nc(-c2ccc(F)cc2)oc1O`, the inhibition is 54.8%.

Take `CC1=Nc2ccccc2/C1=C\c1nc(-c2ccccc2)oc1O`: the inhibition was 3.61%.

As to `O=C(O)CSCC(=O)NCc1ccccc1`, the inhibition is -2.1%.

Consider `O=C(CSCc1ccc(C(=O)O)cc1)Nc1ccc2ccccc2c1`, for which the inhibition was 35.7%.

As for `CC(C)(C)CC(C)(C)NC(=O)CSCC(=O)Nc1ccc2ccccc2c1`, the inhibition was -8.35%.

Regarding `CC(C)c1ccc(CNC(=O)CCc2ccccc2)cc1`, the inhibition was 6.15%.

On to `CCN(CC)C(=N)/C(C#N)=N/Nc1ccccc1`, for which the inhibition is -13.5%.

In the case of `Cn1cccc1C(=O)NC(=O)COC(=O)CNC(=O)c1ccc(Cl)cc1Cl`, the inhibition is -13%.

As for `O=C(Cn1nc(C(F)(F)F)c2c1CCCC2)Nc1ccc2c(c1)OCO2`, the inhibition was -0.66%.

Consider `CCOc1ccc(C2=NNC(c3cccnc3)=Nc3ccc(OC)cc32)cc1`, for which the inhibition is 1.63%.

As for `N#CCCn1c(C(C#N)(CCC#N)CCC#N)nc2ccccc21`, the inhibition is -2.99%.

Regarding `COc1ccc(S(=O)(=O)N=C2C=C(C)C(=O)C(C)=C2)cc1`, the inhibition was -5.5%.

In the case of `COc1ccc(C(=O)ON=C2C=C(C)C(=O)C(C)=C2)cc1`, the inhibition was -2.82%.

As to `COc1cc(C(C(=O)NC(C)(C)C)N(Cc2ccc3c(c2)OCO3)C(=O)c2cnccn2)cc(OC)c1OC` (stereo unspecified), the inhibition was -6.38%.

As for `CCOC(=O)C[C@H]1c2ccccc2S(=O)(=O)N1c1cccc(OC)c1`, the inhibition was -8.13%.

With `CC(=O)Nc1sc2c(c1CN1CCCC1)CCCC2`, the inhibition was -3.09%.

For the compound `CC(=O)Nc1sc2c(c1CN1CCN(C)CC1)CCCC2`, the inhibition was -1.53%.

In the case of `COc1cccc(C(=O)Nc2ccc(NC(C)=O)cc2)c1`, the inhibition was -16.8%.

On to `CC1CCCN(C(=O)Cn2cnc3c2c(=O)n(C)c(=O)n3C)C1` (stereo unspecified), for which the inhibition is 10.5%.

Take `O=C(OCC(=O)N1CCCc2ccccc21)c1ccc(Cl)nc1`: the inhibition was 60.1%.

`O=C(OCC(=O)N1CCc2ccccc21)c1cccnc1`: the inhibition is -5.16%.

As to `Cc1cc(C(=O)OCC(=O)N2c3ccccc3CC2C)c(C)o1` (stereo unspecified), the inhibition was 7.82%.

Turning to `CC1Cc2ccccc2N1C(=O)COC(=O)CNC(=O)c1ccc(Br)o1` (stereo unspecified), the inhibition was -10.5%.

Take `CC1Cc2ccccc2N1C(=O)COC(=O)c1cccnc1Cl` (stereo unspecified): the inhibition is 3.35%.

Regarding `CC1Cc2ccccc2N1C(=O)COC(=O)c1ccc(O)cc1` (stereo unspecified), the inhibition is 2.09%.

As to `NC(=O)CC[C@@H]1NC(=O)[C@@H]2CCCN2C(=O)c2cc([N+](=O)[O-])cc(I)c2NCCCC[C@@H](C(=O)NC(CC(=O)O)C(N)=O)NC1=O` (stereo partly specified), the inhibition was 0.47%.

Consider `Cc1ccc(NC(=O)CSc2nnc(-c3n[nH]c4ccccc34)n2-c2ccccc2)c(C)c1`, for which the inhibition is 14.9%.

With `COc1ccc(Cl)cc1Nc1nc(C)cc(C)c1C(N)=O`, the inhibition is -2.67%.

As to `Cc1cc2c(sc3ccccc32)c(C)n1`, the inhibition is 5.03%.

For the compound `O=Cc1ccc(N2CCCC2)o1`, the inhibition is 46.4%.

`CN1C(=O)C(=Cc2ccc(N3CCOCC3)o2)C(=O)N(C)C1=O`: the inhibition was 5.8%.

`O=C(Nc1cccc2ncccc12)C12CC3CC(CC(C3)C1)C2`: the inhibition is -10%.

For `Cc1ccccc1OCc1nnc(SCC(=O)NCc2ccccc2)n1C`, the inhibition is 2.63%.

On to `Cc1ccccc1C(=O)NC1CCN(CC(=O)NCc2cccs2)CC1`, for which the inhibition is 2.61%.

For `Cc1ccc(N/C=C/C(=O)c2sc(-c3ccccc3)nc2C)cc1`, the inhibition is 3.94%.

With `COc1ccc(/C=C/C(=O)c2sc(-c3ccccc3)nc2C)cc1`, the inhibition was 6.03%.

Turning to `COc1cc(S(=O)(=O)N2CCCCC2)ccc1NC(=O)Cc1ccccc1`, the inhibition was -1.81%.

Regarding `Cc1ccc(CNC(=O)COC(=O)c2cnc(C)cn2)cc1`, the inhibition was 0.26%.

Regarding `COC1=C(Nc2ccc(OC)cc2)C(=O)c2ccccc2C1=O`, the inhibition is 8.34%.

In the case of `COC1=C(Nc2ccccc2)C(=O)c2ccccc2C1=O`, the inhibition is 13.5%.

For the compound `COc1cccc(-c2nc(-c3ccc(C(=O)O)cc3)no2)c1`, the inhibition was -12.7%.

Consider `O=[N+]([O-])c1cc(CN2CCN(c3ccccc3)CC2)c(O)c2ncccc12`, for which the inhibition is 77.9%.

Take `O=[N+]([O-])c1cc(CN2CCCC2)c2cccnc2c1O`: the inhibition was -5.59%.

For the compound `COc1ccc(NC(=O)C2C3CCC(C3)C2C(=O)O)cc1OC` (stereo unspecified), the inhibition was 6.44%.

Turning to `COCCC(=O)Nc1ccc2c(c1)CN(C(=O)CCSC)CC2`, the inhibition was 3.42%.

Regarding `CCn1c(CNc2ccc(OC)cc2)nnc1SCC(=O)Nc1ccc(F)cc1`, the inhibition is -10.9%.

Consider `CCn1c(CNc2ccc(F)cc2)nnc1SCC(=O)Nc1ccc(OC)cc1`, for which the inhibition was 2.51%.

As for `CCn1c(CNc2ccccc2Cl)nnc1SCCN1CCCCC1`, the inhibition was -2.66%.

On to `CCn1c(CNc2ccccc2Cl)nnc1SCC(=O)NCc1ccccc1`, for which the inhibition was -4.41%.

As to `Cc1ccc(NC(=O)CSc2nnc(Cc3ccccc3)o2)cc1`, the inhibition is 22.6%.

`O=C(CSc1nnc(Cc2ccccc2)o1)Nc1ccccc1`: the inhibition is -4.88%.

For `COCCN(C(=O)c1ccco1)C(C(=O)NC1CCCC1)c1cccs1` (stereo unspecified), the inhibition was 0.07%.
